This note sets out measurements from PubChem BioAssay (NCATS).

The target of test [1] is Cytochrome P450 1A2 (Homo sapiens) (UniProt P05177). Description: p450-cyp1a2 (AID 410; calls by dose curve; note: potency is the fitted concentration of half-maximal effect;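 for activity change, negative = inhibition: -100% = full effect of reference inhibitor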). The gist of the method:
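Read-out is luminescence from luciferin produced by CYP1A2 demethylation of Luciferin-ME (100uM, at Km). Detection reagent stopped the 60 min NADPH-dependent reaction; signals were normalized to 57 uM furafylline.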

The target in test [2] is Glucocorticoid receptor (Homo sapiens) (UniProt P04150). Description: GR-GFP Redistribution (AID 450;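 active = compounds whose dose series gives a full or clear partial fitted curve of increased nuclear translocation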; note: potency is the fitted concentration of half-maximal effect). The settings on record: U2OS GR-GFP nuclear translocation, laser cytometry, 2 h.
Chain of Glucocorticoid receptor (Homo sapiens) (P04150 whole entry, looked up): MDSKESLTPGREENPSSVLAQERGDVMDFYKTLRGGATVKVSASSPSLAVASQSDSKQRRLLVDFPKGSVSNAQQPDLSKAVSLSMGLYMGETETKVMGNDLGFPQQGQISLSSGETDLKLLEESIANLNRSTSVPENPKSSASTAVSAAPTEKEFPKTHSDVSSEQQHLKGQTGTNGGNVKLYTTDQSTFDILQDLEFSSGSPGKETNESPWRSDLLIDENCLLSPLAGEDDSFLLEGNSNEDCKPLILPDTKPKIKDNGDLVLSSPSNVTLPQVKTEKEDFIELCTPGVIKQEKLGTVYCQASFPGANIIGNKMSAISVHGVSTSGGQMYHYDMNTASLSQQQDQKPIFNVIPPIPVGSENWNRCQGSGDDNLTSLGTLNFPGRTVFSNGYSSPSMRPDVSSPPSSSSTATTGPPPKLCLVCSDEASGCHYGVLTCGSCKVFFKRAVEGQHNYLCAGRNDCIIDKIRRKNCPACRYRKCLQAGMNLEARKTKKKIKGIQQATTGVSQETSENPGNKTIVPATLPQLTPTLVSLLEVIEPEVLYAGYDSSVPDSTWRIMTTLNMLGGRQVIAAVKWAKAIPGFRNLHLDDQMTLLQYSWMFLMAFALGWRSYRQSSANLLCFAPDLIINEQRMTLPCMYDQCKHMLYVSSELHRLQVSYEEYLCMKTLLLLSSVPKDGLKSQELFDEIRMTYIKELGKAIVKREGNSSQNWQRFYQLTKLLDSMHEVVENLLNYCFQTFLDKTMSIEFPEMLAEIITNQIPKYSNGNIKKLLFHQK
The target is the same in test [3]. Kind of test: GR-EFC Redistribution (AID 451; calls by dose curve; note: potency is the fitted concentration of half-maximal effect). To be noted: CHO-K1 GR-EFC translocation, beta-gal luminescence, 2 h. The gist of the method:
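CHO-K1 cells stably expressing nuclear-localized β-gal enzyme acceptor and GR fused C-terminally to the enzyme donor fragment; ligand-driven nuclear translocation restores β-gal by complementation. Compounds titrated up to 46 uM final, 2 h at 37 °C; luminescence read.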

For test [4], the target named is Mitogen-activated protein kinase 10 (Mus musculus) (UniProt Q61831). Kind of test: JNK3 AlphaScreen Assay (AID 530; active = well fitted curve in either direction with a large enough effect, not every such curve was filed as active;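 note: kinase came from lysate of stimulated human HepG2 cells; signal reports phosphorylation of biotinylated GST-cJun 1-79 at Ser73 with 10 µM ATP; % is set by controls: 0 for no effect and ±100 for the full control effect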). The gist of the method: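 Biotinylated GST-cJun(1-79) served as substrate for JNK3 in HepG2 lysates stimulated with IL-1beta and TNF-alpha. ATP was 10 uM final, pH 7.6. Ser73 phosphorylation was quantified by AlphaScreen (680 nm excitation).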
The target in test [5] is Cytochrome P450 3A4 (Homo sapiens) (UniProt P08684). Description: qHTS Assay for Activators of Cytochrome P450 3A4 (AID 885). Note: nearly all actives have a fitted effect of over 65% in size. The gist of the method: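 Using 20nM recombinant human CYP3A4 in potassium phosphate (200mM), substrate Luciferin-PPXE at 25uM, luminescent luciferin detection followed a 60-min RT NADPH reaction; data scaled to 57 uM ketoconazole.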
Chain of Cytochrome P450 3A4 (Homo sapiens) (P08684 whole entry, looked up): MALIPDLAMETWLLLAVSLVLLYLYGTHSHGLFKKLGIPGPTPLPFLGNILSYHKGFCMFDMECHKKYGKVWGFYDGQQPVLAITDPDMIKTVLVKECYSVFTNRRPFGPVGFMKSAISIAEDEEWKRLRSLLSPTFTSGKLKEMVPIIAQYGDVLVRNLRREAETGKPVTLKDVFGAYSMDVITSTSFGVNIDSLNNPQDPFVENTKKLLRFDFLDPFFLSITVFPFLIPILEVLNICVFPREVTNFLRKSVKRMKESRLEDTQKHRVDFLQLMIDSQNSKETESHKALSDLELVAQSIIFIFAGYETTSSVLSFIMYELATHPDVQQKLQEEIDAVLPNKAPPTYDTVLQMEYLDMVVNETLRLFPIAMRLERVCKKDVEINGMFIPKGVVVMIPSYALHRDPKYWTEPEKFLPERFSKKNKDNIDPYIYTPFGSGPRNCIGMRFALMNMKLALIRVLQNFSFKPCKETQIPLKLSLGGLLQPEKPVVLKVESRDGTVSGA
Test [6] deals with Cytochrome P450 2D6 (Homo sapiens) (UniProt P10635). Kind of test: qHTS Assay for Inhibitors and Substrates of Cytochrome P450 2D6 (AID 891). Note: nearly all actives have a fitted effect of over 60% in size. Note: potency is the fitted concentration of half-maximal effect. The gist of the method: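 Luminescent read-out of luciferin formed by 5 nM human CYP2D6 demethylating 30 uM Luciferin-ME EGE (Km level) over 60 min at room temperature after NADPH regeneration addition. Data normalized to full inhibition by 1.43 uM quinidine.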
Chain of Cytochrome P450 2D6 (Homo sapiens) (P10635 whole entry, looked up): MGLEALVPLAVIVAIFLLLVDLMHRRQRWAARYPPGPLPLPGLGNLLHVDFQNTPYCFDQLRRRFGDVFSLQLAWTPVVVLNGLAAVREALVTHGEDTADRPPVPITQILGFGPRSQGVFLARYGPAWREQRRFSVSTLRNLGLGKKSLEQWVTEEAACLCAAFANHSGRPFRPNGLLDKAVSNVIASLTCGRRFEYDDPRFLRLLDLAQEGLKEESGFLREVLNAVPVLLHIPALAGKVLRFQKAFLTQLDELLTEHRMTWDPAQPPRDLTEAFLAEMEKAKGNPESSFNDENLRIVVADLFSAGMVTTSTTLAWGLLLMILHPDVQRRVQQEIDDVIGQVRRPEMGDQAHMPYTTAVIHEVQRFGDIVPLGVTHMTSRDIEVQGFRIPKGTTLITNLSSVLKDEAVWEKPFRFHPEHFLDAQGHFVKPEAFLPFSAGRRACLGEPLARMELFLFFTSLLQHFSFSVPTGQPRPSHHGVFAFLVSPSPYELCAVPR

Test [7] has as its target Cytochrome P450 2C19 (Homo sapiens) (UniProt P33261). Kind of test: qHTS Assay for Inhibitors and Substrates of Cytochrome P450 2C19 (AID 899). Note: potency is the fitted concentration of half-maximal effect; nearly all actives have a fitted effect of over 60% in size. In short, it runs like this:
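Human CYP2C19 (5nM) with Luciferin-H EGE at 10uM (its KM) in 50mM KPO4 was preincubated with compound for 10 min at 37C. NADPH regeneration started a 60 min 37C reaction. Luciferin was read by luminescence, normalized to 57uM ketoconazole.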

In test [8] the target is Ubiquitin carboxyl-terminal hydrolase 1 (Homo sapiens) (UniProt O94782). Description: Inhibitors of USP1/UAF1: Pilot qHTS (AID 504865).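 Note: rhodamine fluorescence freed from ubiquitin-rhodamine substrate followed over time; top concentration of the series differs between compounds; % is set by controls: 0 for no effect and ±100 for the full control effect; nearly all actives have a fitted effect of over 35% in size.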 The gist of the method: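 USP1/UAF1 complex at 1 nM preincubated 15 min at room temperature with compound, then Ub-Rho substrate added at 150 nM final. Fluorescence (480/540 nm) read kinetically in 50 mM HEPES pH 7.8, 0.5 mM EDTA, 1 mM TCEP, 0.1 mg/ml BSA, 0.01% Tween-20.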
Chain of Ubiquitin carboxyl-terminal hydrolase 1 (Homo sapiens) (O94782 whole entry, looked up): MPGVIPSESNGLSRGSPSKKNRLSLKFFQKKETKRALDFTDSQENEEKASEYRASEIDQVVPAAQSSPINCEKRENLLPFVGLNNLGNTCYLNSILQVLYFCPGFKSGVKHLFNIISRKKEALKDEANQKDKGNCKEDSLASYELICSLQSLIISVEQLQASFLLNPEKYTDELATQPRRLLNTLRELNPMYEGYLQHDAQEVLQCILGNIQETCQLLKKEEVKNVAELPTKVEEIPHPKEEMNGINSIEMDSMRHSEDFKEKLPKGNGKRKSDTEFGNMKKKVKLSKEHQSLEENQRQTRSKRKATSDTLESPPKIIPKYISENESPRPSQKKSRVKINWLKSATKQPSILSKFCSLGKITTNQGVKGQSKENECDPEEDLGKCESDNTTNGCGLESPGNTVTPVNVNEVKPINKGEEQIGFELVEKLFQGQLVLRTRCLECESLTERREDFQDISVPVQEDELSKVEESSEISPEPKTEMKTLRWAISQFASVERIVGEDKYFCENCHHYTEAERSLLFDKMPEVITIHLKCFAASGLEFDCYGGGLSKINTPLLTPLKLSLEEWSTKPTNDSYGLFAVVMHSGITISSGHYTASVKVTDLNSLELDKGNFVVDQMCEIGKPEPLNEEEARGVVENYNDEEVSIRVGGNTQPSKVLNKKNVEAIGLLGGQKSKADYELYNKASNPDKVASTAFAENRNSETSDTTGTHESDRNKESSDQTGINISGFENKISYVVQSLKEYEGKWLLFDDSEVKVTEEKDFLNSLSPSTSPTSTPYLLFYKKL

In test [9] the test system is Zika virus NS2B-NS3 protease. Description: Primary screen GU AMC qHTS for Zika virus inhibitors (AID 1347154).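 Note: 0% = no-inhibitor control and -100% = no-enzyme control; nearly all actives have a fitted effect of over 70% in size.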 In short, it runs like this: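 Unlinked Zika NS2B hydrophilic domain/NS3 protease domain noncovalent complex (25 nM final) in 10 mM Tris-HCl pH 8.0, 0.01% Tween 20, with AMC peptide substrate. Fluorescence (ex 340, em 450 nm) change over 15 min, room temperature; percent inhibition fitted to 4-parameter Hill equation.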

Test [10] is described as follows: Counterscreen qHTS for small molecule stabilizers of the endoplasmic reticulum resident proteome: GLuc-NoTag assay (AID 1508627).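 For activity change, negative = inhibition: 0% = thapsigargin alone and -100% = DMSO vehicle control.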 Note: potency is the fitted concentration of half-maximal effect. In short, it runs like this: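 Secreted GLuc lacking the SERCaMP modification is measured in SH-SY5Y cells exposed to compound for 19 h and then to thapsigargin (100 nM, 4 h) to deplete ER calcium; hits retested at 11 concentrations, up to 76.6 uM.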

Test [11] can be described thus: Cell Viability qHTS for small molecule stabilizers of the endoplasmic reticulum resident proteome (AID 1508629).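 Note: compound exposure about 46 h in total before the viability read.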 Note: potency is the fitted concentration of half-maximal effect. The settings on record: cell viability counter-screen, 100 nM thapsigargin for final 4 h.
A short description of test [12]: Primary qHTS for small molecule stabilizers of the endoplasmic reticulum resident proteome: Secreted ER Calcium Modulated Protein (SERCaMP) assay (AID 1508630). Note: potency is the fitted concentration of half-maximal effect. In short, it runs like this: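 The SH-SY5Y reporter protocol was run at 3 concentrations up to 38.3 uM (primary) or 11 concentrations (follow-up): 16 h compound, 100 nM thapsigargin for 4 h, then extracellular luciferase luminescence.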

Test [13] in a line: AP1 Signaling Pathway (AID 357; active = well fitted curve in either direction with a large enough effect, not every such curve was filed as active; note: % is set by controls: 0 for no effect and ±100 for the full control effect). To be noted: ME-180 AP-1-bla reporter, EGF-induced, beta-lactamase ratio, 5 h; at 38 µM (top of the series). The gist of the method: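 Cells are seeded overnight, exposed to compound titrations and an EC50 level of EGF for 5 hours at 37 °C, then loaded with CCF4 dye for 2.5 hours. Beta-lactamase activity under the AP-1 element is read as a blue/green ratio.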

Test [14] can be described thus: NFAT Signaling Pathway (AID 444; active = well fitted curve in either direction with a large enough effect, not every such curve was filed as active;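 note: carbachol stimulus at about its EC50 of 1 µM final; % is set by controls: 0 for no effect and ±100 for the full control effect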). To be noted: Jurkat NFAT-bla M1, carbachol, beta-lactamase ratio, 5 h; at 38 µM (top of the series). The gist of the method:
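Jurkat cells carrying an NFAT-driven β-lactamase reporter and co-transfected muscarinic M1 receptor were treated with compound plus carbachol (1 uM final, an EC50 level) for 5 h at 37 °C. CCF4 loading followed for 1 h at RT; 460/530 nm ratio gave %activity.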

Test [15] can be described thus: Stat Signaling Pathway (AID 446; active = well fitted curve in either direction with a large enough effect, not every such curve was filed as active;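 note: ME-180 cervical cancer cells given 40 pM IL-6 alongside compound; SIE-controlled beta-lactamase reporter measured as 460/530 nm FRET emission ratio; % is set by controls: 0 for no effect and ±100 for the full control effect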). The settings on record: ME-180 (cervical carcinoma) SIE beta-lactamase reporter, IL-6 stimulated, 5 h; at 38 µM (top of the series). In short, it runs like this:
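Overnight-plated ME-180 cells bearing a STAT Inducible Element beta-lactamase reporter; 5 h co-exposure to compound and 40 pM IL-6; values normalized to 300 pM IL-6 and 125 nM JAK inhibitor controls.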

Test [16] concerns the target 3',5'-cyclic-AMP phosphodiesterase 4B (Homo sapiens) (UniProt Q07343). Kind of test: qHTS Assay for Inhibitors of PDE-IV (AID 607; active = well fitted activation curve with a large enough effect in the main read-out, with a control signal flat, not every such curve was filed as active; note: % of control where 0% means no effect). In short, it runs like this: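 Live HEK293 cells with a modified cyclic nucleotide-gated (CNG) channel report intracellular cAMP via membrane-potential dye fluorescence (ex 535/em 590 nm). Endogenous PDE-IV was targeted. Compounds were tested at up to 22.9 uM final; RO 20-1724 100 uM served as control.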

Test [17] deals with Cytochrome P450 2C9 (Homo sapiens) (UniProt P11712). Description: qHTS Assay for Inhibitors and Substrates of Cytochrome P450 2C9 (AID 883). Note: % is set by controls: 0 for no effect and ±100 for the full control effect; nearly all actives have a fitted effect of over 60% in size. The gist of the method: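 Human CYP2C9 (10nM) hydroxylated Luciferin-H (100uM, at its KM) to luciferin in 25mM KPO4. Compound was preincubated 10 min at 37C, then NADPH regeneration started a 60 min reaction at 37C. Luminescence was read after detection reagent, normalized to 57uM sulphaphenazole.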
Chain of Cytochrome P450 2C9 (Homo sapiens) (P11712 whole entry, looked up): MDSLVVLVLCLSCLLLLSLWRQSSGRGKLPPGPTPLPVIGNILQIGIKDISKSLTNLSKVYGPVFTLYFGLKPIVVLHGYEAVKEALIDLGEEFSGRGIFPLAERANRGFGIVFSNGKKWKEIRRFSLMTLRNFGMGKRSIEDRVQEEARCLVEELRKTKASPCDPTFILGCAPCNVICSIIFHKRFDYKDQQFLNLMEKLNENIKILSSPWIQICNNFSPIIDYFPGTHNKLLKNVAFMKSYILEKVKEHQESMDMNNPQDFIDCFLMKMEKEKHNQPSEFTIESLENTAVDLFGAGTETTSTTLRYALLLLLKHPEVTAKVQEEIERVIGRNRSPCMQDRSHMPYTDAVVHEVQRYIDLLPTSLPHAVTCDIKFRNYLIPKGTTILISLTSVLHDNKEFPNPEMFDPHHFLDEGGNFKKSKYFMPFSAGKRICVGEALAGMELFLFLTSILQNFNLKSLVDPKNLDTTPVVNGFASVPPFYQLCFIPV

Test [18] in a line: qHTS Assay for Lipid Storage Modulators (AID 1519; calls by dose curve). The settings on record: Drosophila S3 cells, BODIPY lipid droplet/cell ratio, laser cytometry, cells loaded with oleic acid. In short, it runs like this: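 Cells seeded at 5,000 per well were treated with compounds over a concentration series and loaded with oleic acid (400 uM, as added). Lipid droplet fluorescence (488 nm excitation, 500-530 nm channel) was read by laser-scanning cytometry and normalized to 20 uM Triacsin C.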

The target of test [19] is DNA dC->dU-editing enzyme APOBEC-3G (Homo sapiens) (UniProt Q9HC16). Description: qHTS for inhibitors of Vif-A3G interactions: Validation (AID 588379). Note: 0% is about no effect. The gist of the method:
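Yellow fluorescence (Ex 488, Em 500-530) of Vif-coexpressing HeLa A3G-eYFP cells, scanned by Acumen cytometer, reports blocked A3G degradation. Cells plated at 700/well overnight at 37 deg C before compound addition, then a further overnight compound incubation at 37 deg C.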

“And” between values parts separate entries of the source, which are not always exact repeats. Equal entries are not always repeated. Records with an inconclusive call do not appear. More than one record can exist for a structure, and the calls need not agree. The source made the active and inactive calls. Unless noted, calls come from the whole dose curve; as a rule, active = well fitted curve in the direction sought with a large enough effect; inconclusive = small, poorly fitted or top-dose-only effect, or another doubt; inactive = no such curve, though single readings can be large; an effect the other way counts as inactive or inconclusive.

Chain of Cytochrome P450 1A2 (Homo sapiens) (P05177 whole entry, looked up): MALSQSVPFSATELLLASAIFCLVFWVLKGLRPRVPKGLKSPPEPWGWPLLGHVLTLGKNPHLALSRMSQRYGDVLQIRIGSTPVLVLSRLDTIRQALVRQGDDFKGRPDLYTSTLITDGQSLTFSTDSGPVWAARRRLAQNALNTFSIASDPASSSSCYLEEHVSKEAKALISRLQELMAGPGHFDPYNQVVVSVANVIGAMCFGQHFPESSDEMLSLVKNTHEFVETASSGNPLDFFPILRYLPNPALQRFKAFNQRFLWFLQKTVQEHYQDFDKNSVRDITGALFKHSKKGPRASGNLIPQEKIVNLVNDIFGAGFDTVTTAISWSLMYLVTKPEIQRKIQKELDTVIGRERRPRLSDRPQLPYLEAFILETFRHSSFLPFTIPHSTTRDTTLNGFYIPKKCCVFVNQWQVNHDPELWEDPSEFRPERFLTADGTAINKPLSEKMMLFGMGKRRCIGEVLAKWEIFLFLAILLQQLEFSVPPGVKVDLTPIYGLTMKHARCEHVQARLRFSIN
Chain of 3',5'-cyclic-AMP phosphodiesterase 4B (Homo sapiens) (Q07343 whole entry, looked up): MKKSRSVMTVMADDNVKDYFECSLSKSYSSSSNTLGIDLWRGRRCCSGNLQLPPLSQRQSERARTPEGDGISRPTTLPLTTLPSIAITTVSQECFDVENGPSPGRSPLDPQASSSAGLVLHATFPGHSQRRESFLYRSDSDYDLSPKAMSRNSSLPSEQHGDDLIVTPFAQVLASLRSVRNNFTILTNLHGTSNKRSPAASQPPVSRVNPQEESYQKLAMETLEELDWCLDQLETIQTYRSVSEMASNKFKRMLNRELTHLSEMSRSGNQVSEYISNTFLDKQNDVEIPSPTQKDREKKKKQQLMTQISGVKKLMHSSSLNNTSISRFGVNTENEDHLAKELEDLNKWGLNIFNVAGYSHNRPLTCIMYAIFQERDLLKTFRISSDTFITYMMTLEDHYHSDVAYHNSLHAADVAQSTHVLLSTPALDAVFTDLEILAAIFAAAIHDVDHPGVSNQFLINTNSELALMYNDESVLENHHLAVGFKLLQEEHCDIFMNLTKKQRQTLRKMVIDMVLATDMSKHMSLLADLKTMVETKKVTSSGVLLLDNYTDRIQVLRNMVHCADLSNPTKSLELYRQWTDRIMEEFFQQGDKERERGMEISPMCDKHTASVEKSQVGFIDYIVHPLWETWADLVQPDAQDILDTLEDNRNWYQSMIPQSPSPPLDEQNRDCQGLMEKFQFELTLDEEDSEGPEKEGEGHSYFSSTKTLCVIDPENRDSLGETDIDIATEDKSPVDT
Chain of Cytochrome P450 2C19 (Homo sapiens) (P33261 whole entry, looked up): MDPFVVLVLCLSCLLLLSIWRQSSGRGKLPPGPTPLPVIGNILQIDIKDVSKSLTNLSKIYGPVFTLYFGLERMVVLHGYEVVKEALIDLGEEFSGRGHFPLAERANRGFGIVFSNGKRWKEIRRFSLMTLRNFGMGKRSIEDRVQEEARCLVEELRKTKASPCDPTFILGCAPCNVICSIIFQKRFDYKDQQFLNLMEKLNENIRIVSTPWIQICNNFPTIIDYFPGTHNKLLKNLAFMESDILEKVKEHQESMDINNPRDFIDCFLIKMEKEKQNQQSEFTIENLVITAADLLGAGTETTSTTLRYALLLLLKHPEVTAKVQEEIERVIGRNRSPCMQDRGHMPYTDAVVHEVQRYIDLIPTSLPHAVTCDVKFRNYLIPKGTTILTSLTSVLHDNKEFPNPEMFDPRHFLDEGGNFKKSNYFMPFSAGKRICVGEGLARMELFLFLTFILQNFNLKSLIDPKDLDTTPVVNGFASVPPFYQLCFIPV

For the molecule `NC(=NC1C2CC3CC(C2)CC1C3)Nc1ccc(I)cc1` (stereo not given), the Potency in test [1] is 39.8 µM (active); in test [2], > 46 µM (inactive); in [3], > 46 µM (inactive); in [6] it was 0.0398 µM (active); in [7] it was 5.01 µM (active); in test [10], 31.6 µM (active). Further, the Potency in test [11] is 12.6 µM (active); in [12], “inactive and 4.47 µM (active)”. Besides, the Potency entry in [4], in test [5], in [8] and in test [9] was “inactive” in each case.
Consider `COC(=O)C1=C(C)NC(C)=C(C(=O)NCCCN2CCC(c3ccccc3)(c3ccccc3)CC2)C1c1ccc([N+](=O)[O-])cc1` (stereo not given), for which the Potency entry in [9] and in test [12] was “inactive” each time.
For `COc1ccc(/C=C\C(=O)Nc2ccccc2C(=O)O)cc1OC`, the results for the activity change, negative = inhibition in test [13] and in [14] were -10.8% (inactive) and -3.53% (inactive), respectively. The Potency entry in test [1], in test [4], in test [16], in test [17], in test [5] and in [6] was “inactive” in each case. Further, the Potency entry in test [9] is “inactive”. Also, in test [15], the activity, negative = inhibition was 7.79% (inactive). The Potency in test [2] and in [3] was > 46 µM (inactive) throughout. The max response in test [11] is -9.06% (inactive).
On to `COc1ccc2c3c1O[C@H]1C[C@H](O)C=C[C@@]31CCN(C)C2`, for which the Potency in test [2] and in [3] was > 46 µM (inactive) in each case. Moreover, the Potency entry in [4], in [16], in [9] and in [10] was “inactive” throughout. The activity change, negative = inhibition in test [18] (at 57.5 µM (top of the series)) is 3.95% (inactive). Moreover, the figures for the max response in test [18] (measured here: cell count channel max response) and in [18] (measured here: lipid channel max response) were 9.55% and 14.8%, respectively.
Regarding `CN1CCN(C2=Cc3ccccc3Oc3ccc(Cl)cc32)CC1`, the Potency in [1] is 20 µM (active); in test [2] it was > 46 µM (inactive); in test [3] it was > 46 µM (inactive); in [6], 0.0398 µM (active); in test [7], 3.98 µM (active). Further, the Potency result in [4], in [5], in [19], in test [9] and in test [10] was “inactive” throughout. Besides, in test [11], the max response was 13.7% (inactive).
Turning to `CN(Cc1ccccc1)C(=O)[C@H](Cc1ccc2ccccc2c1)NC(=O)[C@@H]1CCCN1C(=O)Nc1ccccc1[N+](=O)[O-]`, the Potency result in [9] and in test [10] was “inactive” throughout. Moreover, the max response in test [11] was 12.2% (inactive).
